Data reported in publication PMC5540273 (PLoS ONE, 2017).

Columns and labels:
Conditions in all cases: concentration: 1 μM, replicates: in singlicate; n = 1
[1] = system: MAST1
[2] = system: T1, MEK1
T1 construct: gene MAP2K1

[3] = system: T2, MEK2
T2 construct: gene MAP2K2

[4] = system: T3, MEK3
T3 construct: gene MAP2K3

[5] = system: T4, MEK4
T4 construct: gene MAP2K4

[6] = system: T5, MEK5
T5 construct: gene MAP2K5

[7] = system: T6, MEK6
T6 construct: gene MAP2K6

[8] = system: MELK
[9] = system: MERTK
[10] = system: MET
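Also: KINOMEscan kinase panel screen.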

Row | SMILES | %Inh [1] [%] | %Inh [2] [%] | %Inh [3] [%] | %Inh [4] [%] | %Inh [5] [%] | %Inh [6] [%] | %Inh [7] [%] | %Inh [8] [%] | %Inh [9] [%] | %Inh [10] [%]
1 | CN1c2ccc(-c3ccc(C(N)=O)cc3)cc2-c2[nH]ncc2S1(=O)=O | 0 | 41 | 17 | 16 | 0 | 24 | 0 | 10 | 46 | 14
2 | COc1ccc(-c2coc3ccc(-c4nnc(C)o4)cc23)cc1 | 0 | 0 | 4 | 0 | 1 | 0 | 0 | 0 | 8 | 0
3 | Nc1nccc(-c2c(-c3ccc(F)cc3)ncn2C2CCN(Cc3ccccc3)CC2)n1 [SB-219980] | 4 | 7 | 9 | 19 | 38 | 28 | 21 | 15 | 0 | 0
4 | COc1ccc(CSc2nnc(-c3ccc4c(c3)CCO4)o2)cc1 | 7 | 0 | 0 | 0 | 0 | 1 | 0 | 0 | 0 | 0
5 | Cn1cncc1C(=O)NC1CCN(c2ccnc(Nc3ccc(F)cc3)n2)C1 (stereo not drawn) [GSK1379717] | 0 | 0 | 0 | 11 | 28 | 3 | 0 | 0 | 5 | 0
6 | Cc1ccccc1-c1cc(-c2c[nH]nc2-c2ccccn2)ccn1 [GW680061] | 6 | 0 | 0 | 0 | 4 | 5 | 0 | 0 | 16 | 0
7 | O=C(Nc1n[nH]c2nc(-c3cccs3)c(Br)cc12)C1CC1 [SB-735297] | 26 | 0 | 0 | 34 | 99.3 | 68 | 0 | 15 | 15 | 0
8 | COc1ccc(CSc2nnc(-c3ccc4nccn4c3)o2)cc1C(F)(F)F | 0 | 13 | 21 | 43 | 51 | 0 | 0 | 16 | 5 | 2
9 | NS(=O)(=O)c1cccc(N/C=C2\C(=O)Nc3ccc(S(=O)(=O)Cc4c(Cl)cccc4Cl)cc32)c1 [GSK398099] | 0 | 0 | 0 | 1 | 23 | 14 | 0 | 0 | 0 | 23
10 | Fc1ccc(-c2nc[nH]c2-c2ccncc2)cc1 [SB-217360] | 0 | 36 | 58 | 32 | 6 | 66 | 0 | 0 | 19 | 0
11 | O=C(Nc1n[nH]c2cc(-c3ccsc3)ccc12)C1CC1 [SB-732932] | 36 | 11 | 16 | 17 | 18 | 50 | 0 | 0 | 14 | 0
12 | O=c1cc(N2CCOCC2)nc2n(Cc3cccc(Cl)c3Cl)c3ccccc3n12 [GSK2299009] | 0 | 0 | 0 | 0 | 34 | 75 | 0 | 89 | 41 | 0
13 | Cc1ccc(-c2nc(Nc3ccncc3)c3ccccc3n2)s1 [GSK189015] | 0 | 11 | 1 | 0 | 11 | 17 | 0 | 0 | 11 | 10
14 | Cc1ccc(NC(=O)Nc2ccccc2F)cc1-c1ccc(C(=O)Nc2ccncc2)cc1 [GSK1398477] | 0 | 0 | 0 | 0 | 26 | 37 | 0 | 14 | 31 | 0
15 | O=C(Nc1n[nH]c2nc(-c3ccco3)c(Br)cc12)C1CCN(Cc2ccccc2)C1.O=C(O)[C@H](O)[C@@H](O)C(=O)O (stereo not drawn) [SB-742034] | 13 | 1 | 25 | 21 | 20 | 32 | 16 | 2 | 0 | 0
16 | CS(=O)(=O)CCNCc1nc(-c2ccc3ncnc(Nc4ccc5c(cnn5Cc5ccccc5)c4)c3c2)cs1.Cl.Cl [GW569716] | 32 | 0 | 0 | 0 | 0 | 99.6 | 0 | 0 | 0 | 0
17 | CCn1c(-c2c(N)noc2C)nc2cnccc21 [SB-737856] | 0 | 0 | 2 | 0 | 0 | 32 | 70 | 0 | 1 | 0
18 | CS(=O)(=O)Cc1ccc(Nc2nccc(-c3c(-c4cccc(NC(=O)C5CCCCC5)c4)nn4ncccc34)n2)cc1 [GSK350559] | 39 | 32 | 19 | 42 | 16 | 98.3 | 0 | 0 | 12 | 10
19 | Nc1ncnc2occ(-c3ccc4c(c3)CCN4C(=O)Cc3cc(F)ccc3F)c12 [GSK2645446] | 0 | 0 | 0 | 0 | 2 | 92.3 | 0 | 3 | 34 | 0
20 | Fc1ccc(-c2nn3cccc(F)c3c2-c2ccncc2)cc1 [GW475620] | 0 | 0 | 0 | 0 | 29 | 8 | 0 | 41 | 3 | 0
21 | CSc1ccc(-c2nc3n(c2-c2ccncc2)CCC3)cc1 [SKF-105561] | 16 | 1 | 25 | 18 | 0 | 22 | 0 | 18 | 0 | 0

Row | SMILES | %Inh [1] [%] | %Inh [2] [%] | %Inh [3] [%] | %Inh [4] [%] | %Inh [5] [%] | %Inh [6] [%] | %Inh [7] [%] | %Inh [8] [%] | %Inh [9] [%] | %Inh [10] [%]
22 | CC(=O)c1cccc(NC(=O)NC2CCN(c3ccnc(Nc4ccc(F)cc4)n3)C2)c1 (stereo not drawn) [GSK1379710] | 30 | 6 | 16 | 9 | 57 | 34 | 9 | 12 | 40 | 0
23 | O=C1NC(=O)C(c2ccc(Cl)cc2)=C1Nc1ccc(O)cc1 [SB-340867] | 24 | 0 | 0 | 9 | 0 | 8 | 0 | 1 | 0 | 0
24 | COc1ccc(Nc2nccc(NCCNC(=O)Nc3cc(C)ccc3C)n2)cc1 [GSK1379899] | 0 | 0 | 0 | 0 | 0 | 66 | 0 | 0 | 11 | 0
25 | Cc1cccc2c(-c3ccncn3)c(-c3ccc(F)cc3)nn12 [GW515532] | 7 | 0 | 0 | 0 | 19 | 10 | 0 | 0 | 15 | 0
26 | O=C(Nc1n[nH]c2nc(-c3cccs3)c(Br)cc12)C1CCCC1 [SB-743341] | 12 | 15 | 14 | 18 | 23 | 31 | 0 | 0 | 0 | 0
27 | COc1ccc(Nc2nccc(N3CCC(NC(=O)C(C)c4ccc(Cl)cc4)CC3)n2)cc1 (stereo not drawn) [GSK1379812] | 0 | 0 | 0 | 0 | 5 | 10 | 0 | 0 | 22 | 0
28 | COc1cccc(NC(=O)Nc2ccc(C)c(-c3ccc(C(=O)Nc4ccncc4)cc3)c2)c1 [GSK1398474] | 0 | 0 | 0 | 0 | 42 | 8 | 0 | 0 | 35 | 16
29 | COC(=O)c1cccc(NC(=O)NC2CCN(c3ccnc(Nc4ccc(F)cc4)n3)C2)c1 (stereo not drawn) [GSK1379725] | 0 | 0 | 0 | 0 | 36 | 12 | 0 | 0 | 2 | 0
30 | CCn1c(-c2ccccc2)nc2cnccc21 [SB-733416] | 0 | 0 | 0 | 0 | 25 | 37 | 0 | 0 | 24 | 0
31 | Nc1cccc(-c2ccc3c(N)n[nH]c3c2)n1 [GSK2192730] | 0 | 3 | 22 | 3 | 1 | 31 | 18 | 0 | 0 | 0
32 | Cl.Cl.Cl.N#Cc1ccc(CCNc2nccc(-c3cccc(CN4CCNCC4)c3)n2)cc1 [GSK2137462] | 0 | 0 | 0 | 5 | 20 | 35 | 7 | 38 | 20 | 0
33 | CC(=O)c1c(C)c2cnc(Nc3ccn(C)n3)nc2n(C2CCCC2)c1=O | 0 | 0 | 0 | 13 | 0 | 0 | 4 | 1 | 0 | 0
34 | Cc1ccccc1Cn1ccn2c(=O)cc(N3CCOCC3)nc12 [GSK2269905] | 0 | 0 | 0 | 0 | 27 | 13 | 0 | 0 | 25 | 0
35 | CS(=O)(=O)CCNCc1nc(-c2ccc3ncnc(Nc4ccc(OCc5ccccc5)c(Cl)c4)c3c2)cs1.Cl [GW582764] | 43 | 0 | 0 | 0 | 16 | 84 | 0 | 0 | 9 | 0
36 | CNc1nc(-c2ccc3c(N)n[nH]c3c2)cc(N2C[C@@H](C(=O)NC3CCCCC3)OC[C@H]2C)n1 [GSK2375584] | 0 | 8 | 11 | 0 | 11 | 14 | 0 | 57 | 2 | 0
37 | Cc1ccc(NC(=O)Nc2ccccc2)cc1-c1ccc(C(=O)Nc2ccncc2)cc1 [GSK1398471] | 0 | 0 | 0 | 0 | 23 | 4 | 8 | 11 | 40 | 4
38 | Cc1ccc(NC(=O)Nc2ccc(Cl)cc2)cc1-c1ccc(C(=O)Nc2ccncc2)cc1 [GSK1398472] | 0 | 0 | 0 | 0 | 26 | 11 | 0 | 0 | 0 | 0
39 | CNc1nc(-c2ccc3c(N)n[nH]c3c2)cc(N2C[C@@H](C(=O)Nc3ccccc3)CC[C@H]2C)n1 [GSK2298859] | 0 | 0 | 0 | 0 | 7 | 7 | 0 | 58 | 35 | 0
40 | COc1nccc(-c2c(-c3ccc(F)cc3)ncn2CCCN2CCOCC2)n1 [SB-282852] | 20 | 0 | 25 | 31 | 23 | 7 | 0 | 0 | 19 | 0
41 | CCCCc1nn2ncccc2c1-c1ccnc(NC2CC2)n1 [GW684374] | 0 | 0 | 0 | 8 | 7 | 9 | 10 | 15 | 5 | 0
42 | COC(=O)C(Cc1ccccc1)NC(=O)NC1CCN(c2ccnc(Nc3ccc(F)cc3)n2)C1 (stereo not drawn) [GSK1379714] | 42 | 35 | 0 | 31 | 0 | 54 | 4 | 40 | 0 | 0
